Cycloheximide cs – Cycloheximide Counterscreen for Small Molecule Inhibitors of Shiga Toxin; cell reporter, cycloheximide protein synthesis inhibition counterscreen; max response, %; actives 12% (n = 300,000); in the data active means max response mostly above about 13%, no sharp cut-off; inactive means mostly below about 14%; further: read at 38.3 µM for the half of the compounds with a filed dose; 0% is about no effect
NS1 inh – qHTS Assay for Inhibitors of Influenza NS1 Protein Function; Potency, µM (series often up to 46.1 µM), without a hit: at the top dose activity, positive = more growth; AID 2326, 2010; actives 0.4% (n = 270,000); calls by dose curve; further: potency means the concentration at half of the fitted maximal effect; actives are rising curves; nearly all actives have a fitted effect of over 50% in size
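Growth recovery, yeast-based: influenza A NS1 expressed in S. cerevisiae causes slow growth, and suppressors are detected by OD600. The parent strain without NS1 is used as positive control.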
Shiga toxin inh – A qHTS for Small Molecule Inhibitors of Shiga Toxin. Vero cells, Shiga toxin protein synthesis inhibition reporter. inhibition, % at 38.7 µM. actives 9.2% (n = 290,000). AID 2315, 2010; in the data active means inhibition mostly above about 28%, no sharp cut-off; inactive means mostly below about 43%; further: 0% is about no effect
Pf growth 48h – Primary qHTS for delayed death inhibitors of the malarial parasite plastid, 48 hour incubation; P. falciparum luciferase growth in erythrocytes, 48 h; Potency, µM (highest dose often 28.7 µM), for inactives: at the highest dose activity change, negative = inhibition, usual class: inhibitors; actives 5.9% (n = 310,000); further: potency means the concentration at half of the fitted maximal effect; on the % scale 0 is the no-effect control and ±100 the full control effect
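In quantitative HTS format, infected erythrocytes bearing luciferase-reporter parasites were treated for a single generation at 37 C. Luminescence after adding detection reagent served as the growth measure.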
Pf growth 96h – Primary qHTS for delayed death inhibitors of the malarial parasite plastid, 96 hour incubation; P. falciparum luciferase reporter growth, 96 h; AID 504834, 2011; actives 6.9% (n = 320,000); Potency, µM (doses to about 28.7 µM), without a hit: at the top dose activity change, negative = inhibition, usual class: inhibitors; further: potency means the concentration at half of the fitted maximal effect; on the % scale 0 is the no-effect control and ±100 the full control effect
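Compounds incubated with erythrocytes infected by luciferase-expressing P. falciparum (2% hematocrit, 0.05% parasitemia final) for 96 hours, 37 C in 5% CO2. Growth inhibition scored as decreased luciferase luminescence.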
Active calls of the source: *; u = inconclusive; x = not tested or not shown; [ ] = dose if it differs, or a comment. Shown are actives, neighbours in structure and some others; about 21% of the full set was active somewhere. Unless noted, the call rests on the fitted dose curve; in most records, active means well fitted inhibition curve with a large enough effect; inconclusive means small, poorly fitted or top-dose-only effect, or another doubt; inactive means no such curve, though single readings can be large or run the other way.

SMILES	Cycloheximide cs	NS1 inh	Shiga toxin inh	Pf growth 48h	Pf growth 96h
Cc1ccccc1-c1ccc(C(=O)Nc2cccc(F)c2)o1	47*	-107%	50*	-16%	-61%
Nc1nc(NCCCN2CCOCC2)nc(Nc2cccc(Cl)c2)c1[N+](=O)[O-]	-3	1%	21	5.9µM*	u
COc1ccccc1NC(=O)c1sc2nc(Cc3ccccc3)cc(C(F)(F)F)c2c1N	-1	-4%	26	u	x
COc1ccc(CN(C(=O)CN2C(=O)C(C)Oc3ccccc32)C2CCCC2)c(OC)c1 (stereo unspecified)	9	-31%	-20	4.7µM*	8.3µM*
Cc1ccc(NC(=O)Nc2cnccn2)c(C)c1	7	1%	5	u	19%
O=c1[nH]c(=O)n(-c2ccccc2)c(O)c1N=Nc1ccc(Br)cc1	19	x	20	68%	3%
COc1ccc(NC(=O)C2C3CCC4C(CCC32)C4(Cl)Cl)cc1 (stereo unspecified)	-6	7%	-2	4%	5.2µM*
Cc1ccccc1NC(=S)N(CCc1c(C)[nH]c2ccc(F)cc12)Cc1cccnc1	-3	x	-3	u	u
Cc1nc(Cl)sc1C(=O)Nc1ccc(Cl)cc1	25*	-16%	71*	29%	25%
CCOc1ccc(C(=O)CC(=O)C(=O)NCCc2ccc(OC)c(OC)c2)cc1	11	20%	-2	13µM*	227%
NNc1nc(-c2ccccc2)cc(-c2ccccc2)n1	-4	23%	25	u	5%
CCC(=O)c1cc2c(cc1NC(=O)C(C)C)OCCO2	18	2%	-13	-2%	2.3µM*
CCOC(=O)C1CCN(C(=O)C2CCN(S(=O)(=O)c3cccc4nsnc34)CC2)CC1	-1	-4%	17	-23%	u
Cc1ccc(NC(=O)NCCN2CCCCC2)cc1Cl	13*	5%	1	-2%	u
S=C(NCCc1ccccc1)Nc1ccccc1Cl	9	-23%	13	u	u
Cc1ccccc1CNc1ccc(C(CC(N)=O)NC(=O)c2ccccc2)cc1[N+](=O)[O-] (stereo unspecified)	-5	-12%	-2	u	u
Cc1[nH]c2ccc(F)cc2c1CCN(Cc1cccnc1)C(=S)Nc1cccc(F)c1	-3	x	-5	13µM*	u
CN(Cc1cccnc1)C(=O)c1ccc(Cl)c(NS(=O)(=O)c2ccc(F)cc2)c1	x	x	x	u	-25%
OC(COc1ccc(Br)cc1)CN1CCN(c2ccccc2)CC1 (stereo unspecified)	-3	-4%	-5	12%	u
CCN(CC)CCNC(=O)c1ccc(NC(=O)c2ccc(COc3ccccc3)cc2)cc1	29*	10%	-7	30%	u
COc1ccc(-c2cc(-c3ccccc3)c(C#N)c(SCC(=O)Nc3ncc(C)s3)n2)cc1	-3	-3%	-3	13µM*	-13%
CC(C)C[C@@H](CN=[N+]=[N-])N1CCN(C)CCC1=O	-1	7%	-4	9%	15µM*
Cc1ccccc1-n1nnnc1SCC(C)C	-1	x	-10	12%	-4%
O=c1[nH]c(=O)n(Cc2ccccc2)c2nc(-c3ccc(Oc4ccc(F)cc4)c([N+](=O)[O-])c3)n(CCO)c12	0	29%	-1	13µM*	u
Cn1c(SCC(=O)Nc2cccc(F)c2)nc2c(c1=O)SCC2	1	9%	21	u	2.6µM*
SMILES	Cycloheximide cs	NS1 inh	Shiga toxin inh	Pf growth 48h	Pf growth 96h
COc1cc(C(=O)Nc2ccc3nc4n(c(=O)c3c2)CCCC4)ccc1Br	18	2%	-4	8.3µM*	-3%
Cc1cc(NC(=O)c2sc3ccccc3c2O)no1	62*	-102%	82*	125%	303%
CC(C)Cn1c(N)c(C(=O)COC(=O)c2cc(-c3ccccc3)nc3ccccc23)c(=O)n(C)c1=O	-3	8%	-8	u	12µM*
COc1ccc(/C=C(\C#N)C(=O)OCC(=O)Nc2c(C)cccc2C(C)C)cc1	1	-3%	-6	-28%	3%
CC(=O)N1CCCN(Cc2cn(-c3cc(C)ccc3C)nc2-c2ccccc2)CC1	-2	1%	-9	17µM*	-18%
COc1cccc(-c2nc(Oc3cc(C)cc(C)c3)c3ccccc3n2)c1O	13	-1%	23	30%	-6%
O=C(Nc1ccccc1)NC1CCS(=O)(=O)C1 (stereo unspecified)	-3	-2%[9.22 µM]	1	10%	9.3µM*
CCC(C(=O)NCCCc1ccccc1)n1nc(C)c2c(C)n(-c3ccccc3)nc2c1=O (stereo unspecified)	-13	-7%	11	-4%	-27%
Nc1c(C(=O)N/N=C/c2ccc([N+](=O)[O-])cc2)sc2nnc(-c3ccccc3)c(-c3ccccc3)c12	-4	4%	2	-6%	9%
